Measured values published in PubChem BioAssay (Tox21).
Records with an inconclusive call do not appear. Where a call stands in place of a potency, no number is given. More than one record can exist for a structure, and the calls need not agree. Active and inactive are the calls of the source. Unless noted, the call rests on the fitted dose curve; in most records, active means well fitted curve in the direction sought with a large enough effect in the repeat runs; inconclusive means weak or mixed curves; inactive means no such curve, though single readings can be large; an effect the other way counts as inactive or inconclusive.

Tests used:
[1] = qHTS assay to identify aromatase inhibitors - cell viability counter screen (AID 743084);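 further: cells stimulated with testosterone during compound exposure; nearly all actives have a fitted effect of over 55% in size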; further: potency means the concentration at half of the fitted maximal effect
[2] = target: Aryl hydrocarbon receptor (Homo sapiens) (UniProt P35869); assay: qHTS assay to identify small molecule that activate the aryl hydrocarbon receptor (AhR) signaling pathway (AID 743085); further: nearly all actives have a fitted effect of over 15% in size; further: potency means the concentration at half of the fitted maximal effect;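 on activation: HG2L7.5c1 human HepG2 liver cells with stably integrated DRE-driven firefly reporter; series mostly up to about 70 µM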
Outline: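 Reporter assay in engineered HepG2 line HG2L7.5c1, whose plasmid carries twenty dioxin responsive elements upstream of firefly luciferase. Treatment lasted 24 h at 37C; ONE-Glo luminescence gauged induction.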

[3] = qHTS assay to identify small molecule that activate the aryl hydrocarbon receptor (AhR) signaling pathway - cell viability counter screen (AID 743086); further: nearly all actives have a fitted effect of over 45% in size; further: potency means the concentration at half of the fitted maximal effect
Outline: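 HepG2-AhR-luc (HG2L7.5c1) cells, 4000/well, were preincubated 5 h at 37C, exposed to compound in qHTS format for 24 hr at 37C, then given CellTiter-Fluor for 30 min; viability was read as fluorescence in the reporter wells.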

[4] = target: Peroxisome proliferator-activated receptor gamma (Homo sapiens) (UniProt P37231); assay: qHTS assay to identify small molecule agonists of the peroxisome proliferator-activated receptor gamma (PPARg) signaling pathway (AID 743094; active means well fitted activation curve with a large enough effect in the signal ratio in the repeat runs, not every such curve was filed as active; the % refers to the signal ratio)
Outline: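 Quantitative HTS agonist mode: stable HEK293H line with UAS-beta-lactamase reporter under PPARg control, 17 h compound exposure at 37C, fluorescence after 1 h FRET substrate loading at room temperature.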

[5] = target: Peroxisome proliferator-activated receptor gamma (Homo sapiens) (UniProt P37231); assay: qHTS assay to identify small molecule antagonists of the peroxisome proliferator-activated receptor gamma (PPARg) signaling pathway (AID 743191; calls by dose curve; further: series mostly up to about 63 µM; nearly all actives have a fitted effect of over 30% in size)
Outline: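 GeneBLAzer PPARg UAS-bla HEK293H cells carrying a UAS-driven beta-lactamase reporter were plated at 3000 cells/well, preincubated 5 h at 37C, then given compound for 17 h at 37C; LiveBLAzer B/G FRET substrate was read after 1 h at room temperature.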

[6] = qHTS assay to identify small molecule antagonists of the peroxisome proliferator-activated receptor gamma (PPARg) signaling pathway - cell viability counter screen (AID 743194); further: nearly all actives have a fitted effect of over 55% in size
Outline: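 PPARg-UAS-bla HEK293H cells were plated, rested 5 h at 37 C, then treated with compounds plus rosiglitazone (50 nM final) for 17 h at 37 C; viability was then read by CellTiter-Glo luminescence after 30 min at room temperature.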

[7] = qHTS assay for small molecule agonists of the antioxidant response element (ARE) signaling pathway (AID 743202; active means well fitted activation curve with a large enough effect in the signal ratio in the repeat runs, not every such curve was filed as active; the % refers to the signal ratio)
Outline: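 Read-out: LiveBLAzer B/G FRET substrate fluorescence after 2 h at room temperature, following 16 h compound treatment at 37 C of HepG2 cells carrying an ARE-driven beta-lactamase reporter.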

[8] = qHTS assay for small molecule agonists of the antioxidant response element (ARE) signaling pathway - cell viability counter screen (AID 743203; calls by dose curve; further: nearly all actives have a fitted effect of over 55% in size)
Outline: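 Seeded at 2,000 cells/well, ARE-bla HepG2 cells were incubated 5 hrs before compound addition. After 16 hrs of treatment at 37C with 5% CO2, CellTiter-Glo reagent was added and luminescence read 30 min later.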

[9] = qHTS assay for small molecule activators of the heat shock response signaling pathway - cell viability counter screen (AID 743209); further: nearly all actives have a fitted effect of over 50% in size
Outline: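 First, HSE-bla HeLa cells were seeded at 1500 cells/well and kept overnight at 37 C. Next, compounds were pinned in and incubated 5 h. After the FRET substrate step, CellTiter-Glo was added and luminescence read 30 min later.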

[10] = qHTS assay for small molecule activators of the heat shock response signaling pathway (AID 743210; active means well fitted activation curve with a large enough effect in the signal ratio in the repeat runs, with a control signal flat, not every such curve was filed as active; the % refers to the signal ratio; further: series mostly up to about 63 µM)
Outline: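 HSE-bla HeLa cells (beta-lactamase reporter under heat shock response elements) were exposed to compounds for 5 h at 37 C, then loaded with LiveBLAzer B/G FRET substrate for 2.5 h at room temperature before fluorescence reading.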

[11] = qHTS assay to identify small molecule agonists of the peroxisome proliferator-activated receptor delta (PPARd) signaling pathway - cell viability counter screen (AID 743211); further: nearly all actives have a fitted effect of over 55% in size
Outline: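 Multiplexed format: after the 2 h room-temperature LiveBLAzer B/G FRET step, CellTiter-Glo was added to the same wells. Luminescence after 30 min gave cell viability; compound exposure was 17 h at 37C.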

[12] = target: Peroxisome proliferator-activated receptor delta (Homo sapiens) (UniProt Q03181); assay: qHTS assay to identify small molecule agonists of the peroxisome proliferator-activated receptor delta (PPARd) signaling pathway (AID 743212; calls by dose curve)
Outline: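 GeneBLAzer PPARd UAS-bla HEK293H cells (beta-lactamase reporter under UAS control), plated and rested 5 h at 37 C, then exposed to compounds in DMSO at 37 C; LiveBLAzer B/G FRET substrate added, 2 h room temperature, fluorescence read.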

[13] = target: Peroxisome proliferator-activated receptor delta (Homo sapiens) (UniProt Q03181); assay: qHTS assay to identify small molecule antagonists of the peroxisome proliferator-activated receptor delta (PPARd) signaling pathway (AID 743215; active means well fitted inhibition curve with a large enough effect in the signal ratio in the repeat runs, not every such curve was filed as active; the % refers to the signal ratio;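 further: cells stimulated with agonist L165041 at 300 nM final during compound exposure; series mostly up to about 62 µM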)
Outline: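 Inhibition of L165041-driven (300 nM final) PPARd signaling is scored in HEK293H UAS-bla cells. Exposure lasts 17 h at 37 C; beta-lactamase activity is then read by FRET substrate fluorescence after 2 h at room temperature.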

[14] = target: Bile acid receptor (Homo sapiens) (UniProt Q96RI1); assay: qHTS assay to identify small molecule antagonists of the farnesoid-X-receptor (FXR) signaling pathway (AID 743217; active means well fitted inhibition curve with a large enough effect in the signal ratio in the repeat runs, not every such curve was filed as active; the % refers to the signal ratio)
Outline: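 Antagonist mode against 50 uM (final) chenodeoxycholic acid stimulation in FXR-bla HEK 293T cells, 16 h at 37 °C. Inhibition detected as reduced beta-lactamase activity via LiveBLAzer B/G FRET fluorescence after 2 h at room temperature.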

[15] = qHTS assay to identify small molecule agonists of the farnesoid-X-receptor (FXR) signaling pathway - cell viability counter screen (AID 743218); further: nearly all actives have a fitted effect of over 45% in size
Outline: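 Cytotoxicity counter-screen run in parallel, same wells: FXR-UAS-bla HEK 293T cells dosed 16 h at 37 C, viability read by CellTiter-Glo luminescence after 30 min at room temperature.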

[16] = target: Bile acid receptor (Homo sapiens) (UniProt Q96RI1); assay: qHTS assay to identify small molecule agonists of the farnesoid-X-receptor (FXR) signaling pathway (AID 743220; active means well fitted activation curve with a large enough effect in the signal ratio in the repeat runs, not every such curve was filed as active; the % refers to the signal ratio)
Outline: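 Beta-lactamase reporter under UAS control in GeneBLAzer FXR HEK 293T cells (5000/well) measured with LiveBLAzer FRET substrate after 2 h at room temperature. Compound exposure lasted 16 h at 37C.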

[17] = target: Vitamin D3 receptor (Homo sapiens) (UniProt P11473); assay: qHTS assay to identify small molecule agonists of the vitamin D receptor (VDR) signaling pathway (AID 743222; calls by dose curve)
Outline: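 Quantitative HTS agonist-mode screen: compounds in DMSO were pin-transferred onto VDR-bla cells and incubated 16 h at 37C, 5% CO2. Reporter activity was detected with LiveBLAzer B/G FRET substrate after 2 h at room temperature.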

[18] = target: Vitamin D3 receptor (Homo sapiens) (UniProt P11473); assay: qHTS assay to identify small molecule antagonists of the vitamin D receptor (VDR) signaling pathway (AID 743223; active means well fitted inhibition curve with a large enough effect in the signal ratio in the repeat runs, not every such curve was filed as active; the % refers to the signal ratio)
Outline: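 After VDR-bla cells are plated and left 4 h at 37C, DMSO-dissolved compounds and 3 nM (final) calcitriol agonist are added. Incubation continues 16 h at 37C; FRET beta-lactamase substrate then develops 2 h at room temperature.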

[19] = qHTS assay to identify small molecule antagonists of the peroxisome proliferator-activated receptor delta (PPARd) signaling pathway - cell viability counter screen (AID 743213); further: nearly all actives have a fitted effect of over 50% in size
Outline: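 Luminescence from CellTiter-Glo, added after the bla read and incubated 30 min at room temperature, gives viability of HEK293H PPARd-bla cells exposed to compounds for 17 h at 37 C with 300 nM L165041.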

[20] = qHTS assay to identify small molecule antagonists of the farnesoid-X-receptor (FXR) signaling pathway - cell viability counter screen (AID 743221; active means well fitted cell-killing curve with a large enough effect in the repeat runs, not every such curve was filed as active; further: nearly all actives have a fitted effect of over 50% in size)
Outline: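 CellTiter-Glo, 30 min RT, luminescence; same wells as the LiveBLAzer FRET read. Cells: FXR-UAS-bla HEK 293T. Treatment: compound with chenodeoxycholic acid 50 uM final, 16 h at 37 C.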

Sequence of Vitamin D3 receptor (Homo sapiens) (P11473 whole entry, looked up): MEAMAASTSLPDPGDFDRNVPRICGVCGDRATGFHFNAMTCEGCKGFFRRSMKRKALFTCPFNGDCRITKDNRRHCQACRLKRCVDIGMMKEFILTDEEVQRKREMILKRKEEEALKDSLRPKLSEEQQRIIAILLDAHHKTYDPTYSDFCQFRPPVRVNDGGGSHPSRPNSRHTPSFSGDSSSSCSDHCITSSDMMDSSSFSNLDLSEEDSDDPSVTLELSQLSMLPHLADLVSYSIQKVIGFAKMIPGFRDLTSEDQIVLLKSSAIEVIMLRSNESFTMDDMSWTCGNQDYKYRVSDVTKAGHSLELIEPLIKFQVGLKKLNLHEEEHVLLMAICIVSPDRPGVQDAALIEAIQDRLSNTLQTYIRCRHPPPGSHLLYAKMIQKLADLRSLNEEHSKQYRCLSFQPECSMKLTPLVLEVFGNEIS
Sequence of Peroxisome proliferator-activated receptor delta (Homo sapiens) (Q03181 whole entry, looked up): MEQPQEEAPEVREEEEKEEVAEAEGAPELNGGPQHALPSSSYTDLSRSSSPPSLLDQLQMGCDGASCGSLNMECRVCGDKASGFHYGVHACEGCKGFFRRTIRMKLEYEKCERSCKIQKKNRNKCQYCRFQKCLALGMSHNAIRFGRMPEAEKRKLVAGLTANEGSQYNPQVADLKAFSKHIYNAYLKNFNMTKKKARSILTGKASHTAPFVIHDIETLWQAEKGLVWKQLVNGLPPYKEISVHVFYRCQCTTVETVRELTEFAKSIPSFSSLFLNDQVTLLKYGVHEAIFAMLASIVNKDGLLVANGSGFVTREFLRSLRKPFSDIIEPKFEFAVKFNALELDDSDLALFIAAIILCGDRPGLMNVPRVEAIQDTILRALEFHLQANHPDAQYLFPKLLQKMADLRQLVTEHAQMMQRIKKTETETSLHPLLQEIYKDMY
Sequence of Bile acid receptor (Homo sapiens) (Q96RI1 whole entry, looked up): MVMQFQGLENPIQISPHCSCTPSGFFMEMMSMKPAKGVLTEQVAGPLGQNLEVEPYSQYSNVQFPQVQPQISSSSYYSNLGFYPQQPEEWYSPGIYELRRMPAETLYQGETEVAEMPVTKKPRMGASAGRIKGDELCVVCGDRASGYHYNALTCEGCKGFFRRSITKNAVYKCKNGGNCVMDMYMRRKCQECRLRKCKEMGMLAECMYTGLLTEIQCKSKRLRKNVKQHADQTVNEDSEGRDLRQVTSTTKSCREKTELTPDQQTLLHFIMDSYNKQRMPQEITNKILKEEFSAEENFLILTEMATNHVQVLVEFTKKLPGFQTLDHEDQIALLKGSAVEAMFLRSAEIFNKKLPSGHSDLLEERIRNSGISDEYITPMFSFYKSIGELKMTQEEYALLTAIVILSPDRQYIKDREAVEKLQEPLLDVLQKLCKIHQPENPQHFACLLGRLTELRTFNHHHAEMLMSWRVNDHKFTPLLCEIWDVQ
Sequence of Peroxisome proliferator-activated receptor gamma (Homo sapiens) (P37231 whole entry, looked up): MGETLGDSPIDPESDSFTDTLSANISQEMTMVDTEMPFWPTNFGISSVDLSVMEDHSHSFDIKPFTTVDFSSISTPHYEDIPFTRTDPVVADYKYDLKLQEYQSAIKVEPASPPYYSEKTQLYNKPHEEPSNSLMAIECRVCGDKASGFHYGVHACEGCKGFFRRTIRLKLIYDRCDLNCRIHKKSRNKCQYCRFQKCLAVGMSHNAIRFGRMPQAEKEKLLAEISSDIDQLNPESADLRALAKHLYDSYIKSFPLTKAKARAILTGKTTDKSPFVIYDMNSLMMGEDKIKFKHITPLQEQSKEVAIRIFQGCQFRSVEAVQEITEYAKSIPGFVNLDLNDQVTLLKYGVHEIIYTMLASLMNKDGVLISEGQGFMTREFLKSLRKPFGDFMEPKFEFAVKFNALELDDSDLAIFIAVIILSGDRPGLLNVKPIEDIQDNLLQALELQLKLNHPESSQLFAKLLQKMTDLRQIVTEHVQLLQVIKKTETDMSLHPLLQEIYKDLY
Sequence of Aryl hydrocarbon receptor (Homo sapiens) (P35869 whole entry, looked up): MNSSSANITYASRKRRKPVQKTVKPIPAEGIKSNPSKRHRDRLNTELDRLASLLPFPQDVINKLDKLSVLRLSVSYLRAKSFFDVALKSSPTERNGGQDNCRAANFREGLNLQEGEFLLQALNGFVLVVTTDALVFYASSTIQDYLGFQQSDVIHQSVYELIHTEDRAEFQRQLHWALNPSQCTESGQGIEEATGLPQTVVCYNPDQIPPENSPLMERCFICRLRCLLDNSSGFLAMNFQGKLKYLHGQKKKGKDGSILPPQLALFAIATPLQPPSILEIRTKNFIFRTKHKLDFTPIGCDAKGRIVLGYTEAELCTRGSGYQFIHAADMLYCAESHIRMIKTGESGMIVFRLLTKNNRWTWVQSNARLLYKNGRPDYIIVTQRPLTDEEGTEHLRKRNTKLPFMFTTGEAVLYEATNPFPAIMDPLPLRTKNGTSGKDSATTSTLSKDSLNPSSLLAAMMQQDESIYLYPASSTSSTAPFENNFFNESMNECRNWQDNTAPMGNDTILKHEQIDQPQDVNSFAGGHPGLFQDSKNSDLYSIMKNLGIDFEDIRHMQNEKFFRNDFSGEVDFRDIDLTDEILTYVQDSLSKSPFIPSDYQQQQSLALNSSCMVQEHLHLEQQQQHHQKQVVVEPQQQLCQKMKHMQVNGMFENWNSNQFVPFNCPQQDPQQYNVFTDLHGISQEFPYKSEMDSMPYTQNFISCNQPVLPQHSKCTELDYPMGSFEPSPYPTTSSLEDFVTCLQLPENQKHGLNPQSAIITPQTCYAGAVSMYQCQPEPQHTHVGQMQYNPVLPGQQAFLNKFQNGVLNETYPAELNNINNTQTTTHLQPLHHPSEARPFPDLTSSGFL

Row | SMILES | Potency [1] | Potency [2] | Potency [3] | Potency [4] | Potency [5] | Potency [6] | Potency [7] | Potency [8] | Potency [9] | Potency [10] | Potency [11] | Potency [12] | Potency [13] | Potency [14] | Potency [15] | Potency [16] | Potency [17] | outcome [18] | Potency [19] | Potency [20]
1 | C=C(C)C(=O)OCC | inactive | inactive | inactive | inactive | inactive | inactive | inactive | inactive | inactive | inactive | inactive | inactive | inactive | inactive | inactive | inactive | inactive | inactive | – | –
2 | CC1CCC(=O)C1=O (configuration not stated) | inactive | inactive | inactive | inactive | inactive | inactive | inactive | inactive | inactive | inactive | – | inactive | inactive | inactive | inactive | inactive | inactive | – | inactive | –
3 | COC(C)OC | inactive | inactive | inactive | inactive | inactive | inactive | inactive | inactive | inactive | inactive | – | inactive | inactive | – | inactive | – | inactive | – | inactive | inactive
4 | NCC(=O)CCC(=O)O | inactive | inactive | inactive | inactive | inactive | inactive | – | inactive | inactive | inactive | inactive | – | – | inactive | inactive | inactive | inactive | – | inactive | inactive
5 | CCn1cc(C(=O)O)c(=O)c2cnc(N3CCNCC3)nc21 | inactive | inactive | inactive | inactive | inactive | inactive | inactive | inactive | inactive | inactive | inactive | – | – | inactive | inactive | inactive | – | – | inactive | inactive
6 | CC(CC=O)c1ccccc1 (configuration not stated) | inactive | inactive | inactive | inactive | inactive | inactive | inactive | inactive | inactive | inactive | inactive | inactive | inactive | – | – | – | inactive | inactive | inactive | inactive
7 | Cc1[nH]c(C)c(Cl)c(=O)c1Cl | inactive | inactive | inactive | inactive | inactive | inactive | inactive | inactive | inactive | inactive | inactive | inactive | inactive | – | inactive | – | inactive | inactive | – | –
8 | OCCNCc1ccccc1 | inactive | inactive | inactive | inactive | inactive | inactive | inactive | inactive | inactive | inactive | inactive | inactive | inactive | – | inactive | – | inactive | – | inactive | –
9 | Cc1c(N)cccc1[N+](=O)[O-] | inactive | inactive | inactive | inactive | inactive | inactive | – | inactive | inactive | inactive | inactive | inactive | inactive | – | inactive | – | – | – | inactive | –
10 | O=C1CCC(=O)O1 | inactive | inactive | inactive | inactive | inactive | inactive | inactive | inactive | inactive | inactive | inactive | inactive | inactive | inactive | inactive | inactive | inactive | – | – | inactive
11 | CCCCC(CC)COC(=O)COc1ccc(Cl)cc1Cl (configuration not stated) | inactive | inactive | inactive | inactive | inactive | inactive | inactive | inactive | inactive | inactive | inactive | – | – | – | inactive | – | inactive | inactive | inactive | inactive
12 | CCOC(=O)C1=C[C@]2(CC)CCCN3CCc4c(n1c1ccccc41)[C@@H]32 | inactive | 11.9 µM (active) and inactive | inactive | inactive | inactive | inactive | inactive | inactive | inactive | – | – | – | – | – | – | – | inactive | – | – | –
13 | COCC(C)OC(C)=O (configuration not stated) | inactive | inactive | inactive | inactive | inactive | inactive | – | inactive | inactive | inactive | inactive | inactive | inactive | inactive | inactive | inactive | inactive | inactive | inactive | inactive
14 | CCCCCCCCCCCc1ccccc1 | inactive | inactive | inactive | inactive | inactive | inactive | inactive | inactive | inactive | inactive | inactive | inactive | inactive | inactive | inactive | inactive | inactive | inactive | inactive | inactive
15 | CC(=O)c1ccc2c(c1)N(CCCN(C)C)c1ccccc1S2 | inactive | inactive | inactive | inactive | inactive | inactive | – | inactive | inactive | inactive | – | inactive | inactive | – | – | – | – | – | inactive | –
16 | CCOc1ccc(N=Nc2ccc(/C=C/c3ccc(N=Nc4ccc(OCC)cc4)cc3S(=O)(=O)O)c(S(=O)(=O)O)c2)cc1 | 26.9 µM (active) | inactive | 19 µM (active) | inactive | inactive | inactive | – | inactive | inactive | inactive | – | inactive | inactive | – | inactive | – | inactive | inactive | inactive | inactive
